# Assay outcomes deposited in PubChem by The Scripps Research Institute Molecular Screening Center.
# SRC2 TRFRET art: counter-screen for PPARgamma SRC-2 recruitment agonists: TR-FRET artefact. hits give high values. TR-FRET ratio at 8 µM. hit rate 0.4% among 200,000
# PPARg SRC3 recr: promotes SRC-3 coactivator recruitment by human PPARgamma; P37231; biochemical PPARgamma/SRC-3 coactivator recruitment assay; activation, % at 8 µM; hit rate 0.26% among 200,000; AID 731; in the data active = activation above about 23%;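 also: 0% = DMSO and 100% = reference agonist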
# Target sequence (P37231 whole entry, looked up): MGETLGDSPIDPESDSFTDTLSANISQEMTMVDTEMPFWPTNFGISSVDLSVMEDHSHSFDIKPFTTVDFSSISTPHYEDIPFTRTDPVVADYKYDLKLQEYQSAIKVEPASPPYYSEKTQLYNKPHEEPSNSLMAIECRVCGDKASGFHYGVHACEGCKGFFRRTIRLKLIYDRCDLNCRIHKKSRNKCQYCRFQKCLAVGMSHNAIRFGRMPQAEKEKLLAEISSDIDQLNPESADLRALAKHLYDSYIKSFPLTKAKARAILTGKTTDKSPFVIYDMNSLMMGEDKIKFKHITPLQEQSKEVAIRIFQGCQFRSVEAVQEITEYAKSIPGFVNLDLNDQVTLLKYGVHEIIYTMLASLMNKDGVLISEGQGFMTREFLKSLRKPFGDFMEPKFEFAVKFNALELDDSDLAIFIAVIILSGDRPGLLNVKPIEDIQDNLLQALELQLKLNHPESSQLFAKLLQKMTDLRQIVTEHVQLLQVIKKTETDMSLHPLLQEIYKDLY
# SRC3 TRFRET art: flags TR-FRET format artefacts in PPARgamma SRC-3 recruitment agonist screen; TR-FRET ratio at 8 µM; TR-FRET artefact counter-screen, PPARgamma/SRC-3 format; hits give high values; hit rate 0.39% among 99,000
# PPARg SRC-2 ag: PPARgamma-driven SRC-2 recruitment agonism. hit rate 0.34% among 200,000. PPARgamma LBD-SRC-2 recruitment, biochemical. P37231. AID 1032. activation, % at 8 µM; in the data active = activation above about 22%;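 also: 0% = vehicle and 100% = reference agonist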
# PPARg SRC-1 ag: promotes SRC-1 coactivator recruitment by human PPARgamma | hit rate 0.41% among 200,000 | P37231 | PPARgamma-SRC-1 coactivator recruitment biochemical assay | activation, % at 8 µM; in the data active = activation above about 19%;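 also: 0% = DMSO and 100% = reference agonist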
# SRC1 TRFRET art: TR-FRET artefact, counter-screen to PPARgamma/SRC-1 agonist assay. TR-FRET ratio at 8 µM. hit rate 0.34% among 99,000. TR-FRET detection artefact counter-screen, emission ratio; hits give high values; in the data active = TR-FRET ratio above about 2300
# Numbers without * were called inactive; . = no result shown. Shown are actives, neighbours in structure and some others; about 0.9% of the full set was active somewhere. Rule as the data show it, unless noted: active = TR-FRET ratio above about 2000; inactive = the rest.
SMILES,SRC2 TRFRET art,PPARg SRC3 recr,SRC3 TRFRET art,PPARg SRC-2 ag,PPARg SRC-1 ag,SRC1 TRFRET art
COc1ccc(-c2ccnc3c(C(=O)O)cnn23)cc1,1578,1.0,1539,4.0,-2.6,1793
O=C(CSc1c2c(nc3ccc(Cl)cc13)CCCC2)NCCCN1CCOCC1,1820,13.9,2256*,20.2,18.9,2131
Cc1ccc2nc(SCC(=O)N3c4ccccc4CC3C)c(C)cc2c1 (configuration not stated),1722,12.8,.,6.7,-8.0,.
Cc1cc(C)nc(N2CCCC(C(=O)NCC(c3ccccc3)c3ccccc3)C2)n1 (configuration not stated),1437,-12.5,.,-4.0,-1.0,.
COc1ccc(-c2csc(N(CCc3ccc(OC)c(OC)c3)C(=O)COc3ccccc3)n2)cc1,2007*,11.4,.,3.5,14.8,.
Clc1cccc(Cl)c1CNc1ccc(N2CCCC2)cc1,1864,11.1,1797,10.9,7.5,1835
Nc1c(C(=O)Nc2ccccc2)sc2nc3c(c(-c4ccco4)c12)CCC3,1681,14.1,.,9.9,6.2,.
CCOC(=O)c1ccc(N2CSC3=C(C#N)C(c4cccs4)CC(=O)N3C2)cc1 (configuration not stated),2211*,18.8,.,19.9,7.1,.
Cc1[nH]c2ccccc2c1/C=N/Nc1nncn1N,1675,5.9,1704,9.4,3.8,1975
COC(=O)c1sccc1NC(=O)c1ccc(Br)s1,1947,14.0,.,10.4,43.4*,.
CCCCOc1ccc2c(c1)/C(=C(\C(Cl)=C(Cl)Cl)[N+](=O)[O-])N2,1764,1.1,1646,0.1,4.2,1685
CN1/C(=C\C(=S)NC(=O)c2ccccc2Cl)C(C)(C)c2ccccc21,1473,0.0,1615,-1.6,-3.6,1647
CN1/C(=C\C(=S)Nc2ccccc2)C(C)(C)c2ccccc21,1974*,2.0,1715,-1.4,7.9,1780
CCOC(=O)CSC(=S)NC(=O)c1ccc(OC)cc1,1985*,12.3,2008,15.2,8.5,2487*
O=C(COC(=O)c1ccc(S(=O)(=O)N2CCOCC2)cc1)Nc1nc(-c2ccccc2)cs1,1618,-2.5,.,4.5,0.4,.
Cc1ccc(/C=C(\C#N)c2nn(-c3ccccc3)c(N)c2C#N)cc1,1725,-3.8,1337,-3.3,-4.1,1776
CCn1cc(S(=O)(=O)Nc2ccccc2C(F)(F)F)cn1,1708,1.8,1619,22.6*,8.9,1890
Cc1ccc2nc(-c3ccc(SCC(=O)N4CCc5ccccc54)nc3)[nH]c2c1,1365,2.5,2738*,-2.4,5.8,1724
N#Cc1c(N)sc(=S)c2c1CCCC2,2023*,20.6,.,18.6,12.4,.
CC1(C)Cc2c(C#N)c(SCc3ccccc3)nc(N3CCOCC3)c2CO1,1710,-7.0,.,1.7,10.9,.
COc1ccc(NS(=O)(=O)c2ccc(N3CCCC3)c(NC(=S)Nc3cccc(S(=O)(=O)N(C)C)c3)c2)cc1,1957,-2.6,2049,-8.0,4.1,2504*
N#Cc1cc(C(=O)c2ccccc2OCC(=O)Nc2ccccc2Cl)cn(C2CCCCC2)c1=O,1657,1.3,2092*,10.9,4.5,1593
O=C(Nc1ccc2oc(-c3ccncc3)nc2c1)c1c(F)c(F)c(F)c(F)c1F,1536,8.9,.,-1.8,48.3*,.
CC(=O)C1=C(C)NC(SCC(=O)c2ccc(-c3ccccc3)cc2)=C(C#N)C1c1cccnc1 (configuration not stated),2094*,2.5,.,12.6,6.5,.
COc1ccc(CNC(=O)c2cccc(-c3ccc(C)c4ccccc34)n2)cc1,1600,-0.1,1609,-2.4,5.8,1910
SMILES,SRC2 TRFRET art,PPARg SRC3 recr,SRC3 TRFRET art,PPARg SRC-2 ag,PPARg SRC-1 ag,SRC1 TRFRET art
CCOCCCNC(=O)C(NC(=O)c1ccccc1O)c1ccc(Cl)cc1 (configuration not stated),1489,4.2,1661,-4.4,-6.1,1906
O=C(NNc1cccc(Cl)n1)Nc1ccc(F)cc1,1628,5.6,1603,4.8,7.0,1820
CCCN(CCC)CCCNC(=O)c1cc2c(=O)[nH]c3ccccc3c2n1C,1538,-1.2,1380,3.4,-1.5,1663
O=C(Cc1nc2ccccc2[nH]c1=O)c1ccccc1,1531,7.9,1680,4.7,22.5*,1925
CCOc1ccc(/C=N/O)cc1,1443,2.2,.,-3.4,-3.0,.
Cc1cnc(NC(=O)c2ccc(OCC3CCCO3)cc2)s1 (configuration not stated),1718,6.8,1284,4.3,12.5,1826
CC(C)(C)NC(=O)CSc1nnc(-c2ccco2)n1Cc1ccco1,2029*,2.8,1540,13.0,4.7,1846
O=C(CSc1ncnc2c1oc1ccccc12)Nc1nccs1,1614,3.0,1569,14.3,0.3,1953
CC/C(C)=N/NC(=O)c1[nH]c2ccc(C)cc2c1-c1ccccc1,1988*,0.9,1693,7.3,5.0,2076
O=C(CSc1nnnn1-c1ccccc1)Nc1nsc(-c2ccc(Cl)cc2)n1,1576,6.9,2179*,2.5,7.4,1911
CNc1cnn(-c2ccc(C)cc2)c(=O)c1Cl,1515,9.0,.,-1.8,-4.5,.
O=C(COC(=O)c1cc(-c2ccc(Cl)s2)nc2ccccc12)NCc1ccco1,1744,18.0,.,19.2,13.2,.
Cc1ccc(-c2csc3ncnc(SCC(=O)NCc4ccc5c(c4)OCO5)c23)cc1,2614*,11.9,.,1.8,5.5,.
Cc1cc(/C=C2/NC(=O)N(Cc3ccccc3F)C2=O)c(C)n1C,1764,7.6,1554,22.6*,0.8,1719
COc1cccc(C(=O)NCc2ccc3c(c2)cc(C)n3C)c1,2069*,7.6,2355*,9.1,8.7,2604*
Cc1cc2ccccc2n1CCNC(=O)c1ccc(S(=O)(=O)N2CCOCC2)cc1,1798,3.2,2905*,3.5,0.1,2656*
CCOc1cc(/C=N/NC(=O)c2ccc(O)cc2)ccc1Oc1nc(Cl)ncc1F,1608,5.0,1632,9.0,13.1,2558*
S=C(NCc1ccc(Cl)cc1Cl)Nc1ccccc1,1553,22.5*,1623,3.5,6.4,1828
COc1ccc(S(=O)(=O)Nc2nccs2)cc1OC,1549,1.0,1568,6.7,1.3,1720
CCOC(=O)c1ccc2c(c1)n(CC)c(C)[n+]2CC,1523,6.5,1660,10.5,7.1,1873
CCc1nnc(NC(=O)CSc2ncnc3c2oc2ccccc23)s1,1593,5.2,.,11.1,85.8*,.
C=CCn1c(SCC(=O)NCc2ccc3c(c2)OCO3)nc2scc(-c3ccccc3)c2c1=O,1974*,1.9,.,5.3,8.7,.
COc1cccc(CNC(=O)CCC2CCCN(C(=O)CCn3cncn3)C2)c1 (configuration not stated),1567,3.3,1389,5.0,-5.4,1792
COc1ccc(C2CC(c3ccc(Br)cc3)=NN2C(=O)CSC2=NCCS2)cc1 (configuration not stated),1826,5.1,2257*,8.5,-7.7,1958
Cc1cc(Cl)ccc1Oc1ncnc2oc(-c3ccccc3)cc12,1479,62.0*,.,9.9,5.0,.
